Experimental data from the supplement of paper PMC13380429.

Key:
[1] = tested on: Vero E6 infected with SARS-CoV-2; assay: morphology score (similarity to uninfected cells); higher = more like uninfected cells; conditions: 24 h
[2] = tested on: Vero E6 infected with SARS-CoV-2; assay: SARS-CoV-2 infection rate relative to infected DMSO; higher = more infection, active = 60 or less; conditions: 24 h

Row | SMILES | morphology score [1] | SARS-CoV-2 infection rate [2]
1 | N=C(N)NC(=O)c1cnn(-c2cccc3ncccc23)c1C1CC1 [zoniporide] (10 µM) | 0.127 | 115% (inactive)
2 | CCCC(=O)N1CCCN(c2nc(N)c3cc(OC)c(OC)cc3n2)CC1 [bunazosin] (10 µM) | 0.0754 | 108% (inactive)
3 | Cc1[nH]c(=O)c(C#N)cc1-c1ccc2nccn2c1 [olprinone] (10 µM) | 0.0999 | 104% (inactive)
4 | CC(=O)OCC(=O)[C@@]1(OC(C)=O)[C@@H](C)C[C@H]2[C@@H]3C[C@H](F)C4=CC(=O)C=C[C@]4(C)[C@@]3(F)[C@@H](O)C[C@@]21C [diflorasone-diacetate] (10 µM) | 0.0652 | 113% (inactive)
5 | Cc1cnc(-c2cnc(NCCNc3ccc(C#N)cn3)nc2-c2ccc(Cl)cc2Cl)[nH]1 (0.833333 µM) | -0.0902 | 108% (inactive)
6 | CN1C(=O)N(C)C2C1N(C)C(=O)N2C (centres undefined) [mebicar] (10 µM) | 0.0884 | 107% (inactive)
7 | COc1cc2c(cc1O)C(CCc1ccc(Cl)cc1)N(C)CC2 (centres undefined) (10 µM) | 0.298 | 72% (inactive)
8 | C=CC[N+]1([C@H]2C[C@H]3[C@@H]4CC[C@H]5C[C@H](O)[C@@H](N6CCOCC6)C[C@]5(C)[C@H]4CC[C@]3(C)[C@H]2OC(C)=O)CCCC1 (10 µM) | 0.061 | 110% (inactive)
9 | CCOC(=O)c1ccc(OC(=O)CCCCCNC(=N)N)cc1 [gabexate] (10 µM) | 0.0775 | 102% (inactive)
10 | O=C(O)C(=O)O.[NH-][C@@H]1CCCC[C@H]1[NH-].[Pt+2] [oxaliplatin] (10 µM) | -0.0885 | 112% (inactive)
11 | COC(=O)C1=C(C)NC(C)=C(C(=O)OCCSc2ccccc2)[C@@H]1C (10 µM) | 0.0793 | 94.5% (inactive)
12 | CC(=O)N1CCN(c2ccc(OC[C@@H]3CO[C@@](Cn4ccnc4)(c4ccc(Cl)cc4Cl)O3)cc2)CC1 (racemic) [ketoconazole] (10 µM) | 0.0784 | 108% (inactive)
13 | CN1C(=O)COc2c(C(=O)NC3CN4CCC3CC4)cc(Cl)cc21 (centres undefined) [azasetron] (10 µM) | 0.143 | 98% (inactive)
14 | C=Cc1cc(O)cc2nc(-c3ccc(O)c(F)c3)oc12 [prinaberel] (10 µM) | 0.143 | 96.5% (inactive)
15 | CN1CCC[C@@H]1CCSc1ccc(O)cc1 (10 µM) | -0.0396 | 112% (inactive)
16 | CC(=O)O/N=C1\C(=O)N(Cc2cc(Cl)ccc2Cl)c2ccc(Cl)cc21 (10 µM) | 0.395 | 76% (inactive)
17 | CS(=O)(=O)Nc1ccc([N+](=O)[O-])cc1Oc1ccccc1 [nimesulide] (10 µM) | 0.0266 | 105% (inactive)
18 | NS(=O)(=O)NCc1csc2ccccc12 (10 µM) | 0.212 | 87.5% (inactive)
19 | CC1(C)CCC(C)(C)c2cc(NC(=O)c3ccc(C(=O)O)cc3)ccc21 [tamibarotene] (10 µM) | 0.135 | 108% (inactive)
20 | On1ncc(C2CCNCC2)c1-c1cccc(-c2ccccc2)c1 (10 µM) | 0.0231 | 108% (inactive)
21 | c1ccc(C[C@H](c2ccccc2)N2CCCCC2)cc1 (racemic) [1-(1,2-diphenylethyl)piperidine-(+/-)] (10 µM) | 0.349 | 69% (inactive)
22 | CO[C@H]1O[C@@H]2O[C@@]3(C)CC[C@H]4[C@H](C)CC[C@@H]([C@H]1C)[C@@]24OO3 [artemether] (10 µM) | 0.0275 | 105% (inactive)
23 | O=C(NC1CCN(CCc2c[nH]c3ccccc23)CC1)c1ccccc1 [indoramin] (10 µM) | 0.105 | 102% (inactive)
24 | CC(C)NCC(O)COc1cccc2[nH]ccc12 (centres undefined) [pindolol] (10 µM) | 0.0938 | 104% (inactive)
25 | CN(C)C(=O)[C@H](O)[C@H](Cc1ccccc1)NC(=O)c1cc2cc(Cl)ccc2[nH]1 (10 µM) | 0.225 | 102% (inactive)
26 | COC(=O)[C@H]1[C@H]2C[C@@H]3c4[nH]c5cc(OC)ccc5c4CCN3C[C@H]2C[C@@H](OC(=O)c2cc(OC)c(OC)c(OC)c2)[C@@H]1OC [reserpine] (10 µM) | 0.127 | 110% (inactive)
27 | O[C@@H](COc1cccc2ncccc12)CN1CCN([C@@H]2c3ccccc3[C@@H]3[C@H](c4ccccc42)C3(F)F)CC1 [zosuquidar] (0.833333 µM) | 0.0321 | 108% (inactive)
